Assay outcomes (PubChem BioAssay)
KDM5B inhibitor = blocks human KDM5B histone demethylase activity | Potency, µM (series often up to 57.7 µM), usual class: inhibitors | hit rate 2.6% among 220,000 | AID 1347165 | KDM5B demethylase, FDH-coupled NADH fluorescence (FDH is formaldehyde dehydrogenase); active = well fitted inhibition curve with a large enough effect; note: nearly all actives have a fitted effect of over 70% in size
Target sequence (Q9UGL1 whole entry, looked up): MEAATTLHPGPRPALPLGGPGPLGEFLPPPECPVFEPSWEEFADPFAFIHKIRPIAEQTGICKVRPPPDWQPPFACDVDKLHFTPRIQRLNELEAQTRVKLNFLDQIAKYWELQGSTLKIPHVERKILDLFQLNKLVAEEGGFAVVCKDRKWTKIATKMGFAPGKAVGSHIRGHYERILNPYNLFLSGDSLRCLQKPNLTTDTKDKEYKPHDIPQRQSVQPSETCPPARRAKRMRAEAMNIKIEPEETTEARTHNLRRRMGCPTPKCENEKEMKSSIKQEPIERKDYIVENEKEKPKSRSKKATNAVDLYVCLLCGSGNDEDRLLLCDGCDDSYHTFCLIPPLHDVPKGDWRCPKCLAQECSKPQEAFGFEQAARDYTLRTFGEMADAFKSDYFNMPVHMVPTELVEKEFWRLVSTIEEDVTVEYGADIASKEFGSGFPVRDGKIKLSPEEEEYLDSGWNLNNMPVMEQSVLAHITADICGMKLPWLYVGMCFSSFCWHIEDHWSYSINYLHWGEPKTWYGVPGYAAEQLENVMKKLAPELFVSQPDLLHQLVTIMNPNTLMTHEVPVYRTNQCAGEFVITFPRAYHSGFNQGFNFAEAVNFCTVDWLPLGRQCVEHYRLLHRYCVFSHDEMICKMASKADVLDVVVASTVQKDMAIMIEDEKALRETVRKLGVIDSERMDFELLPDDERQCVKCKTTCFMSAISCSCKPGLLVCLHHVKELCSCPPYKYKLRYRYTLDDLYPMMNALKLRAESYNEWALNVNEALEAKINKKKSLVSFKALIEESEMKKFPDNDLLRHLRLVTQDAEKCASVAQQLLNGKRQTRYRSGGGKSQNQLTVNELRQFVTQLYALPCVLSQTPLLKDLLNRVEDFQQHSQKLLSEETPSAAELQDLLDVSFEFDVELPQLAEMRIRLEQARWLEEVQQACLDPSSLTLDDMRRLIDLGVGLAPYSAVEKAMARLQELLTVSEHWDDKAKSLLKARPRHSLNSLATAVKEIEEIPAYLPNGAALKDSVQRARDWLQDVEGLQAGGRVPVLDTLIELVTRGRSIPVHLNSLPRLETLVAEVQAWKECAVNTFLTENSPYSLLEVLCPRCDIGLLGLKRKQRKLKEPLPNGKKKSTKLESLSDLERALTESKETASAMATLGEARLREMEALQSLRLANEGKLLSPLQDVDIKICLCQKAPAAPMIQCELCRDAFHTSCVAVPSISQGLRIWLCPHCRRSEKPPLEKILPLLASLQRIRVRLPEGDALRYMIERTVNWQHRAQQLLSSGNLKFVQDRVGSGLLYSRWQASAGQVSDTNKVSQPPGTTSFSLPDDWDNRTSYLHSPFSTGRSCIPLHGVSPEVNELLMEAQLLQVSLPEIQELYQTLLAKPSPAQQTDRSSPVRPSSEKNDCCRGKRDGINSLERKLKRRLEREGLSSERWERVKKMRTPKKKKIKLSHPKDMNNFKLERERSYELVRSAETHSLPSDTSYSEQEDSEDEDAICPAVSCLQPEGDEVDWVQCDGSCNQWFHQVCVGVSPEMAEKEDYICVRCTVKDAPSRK
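Here, H3K4me3 peptide (12.5 µM in substrate mix) is demethylated by KDM5BΔAP, 200 nM final, after 10 min compound exposure. Formaldehyde product is coupled through FDH (0.25 U/mL in mix) to NADH fluorescence; 30-min ΔRFU feeds dose-response curves.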
Large screens that a line does not name were inactive. This is one part of a sample in which hits are shown more often than they occur.

O=C(NCCN1CCN(C(=O)c2ccc(F)cc2)CC1)c1ccc(F)cc1	none
Cc1ccc(C(=O)N2CCCC3(C2)Nc2cccnc2NC3=NCc2ccccc2)cn1 (stereo not drawn)	KDM5B inhibitor 28.2µM
CC(C)(C)c1[nH]nc(C(=O)O)c1Br	none
COc1ccc(CN2CCC3(CC(Cc4ccccc4)=NO3)C2)cc1 (stereo not drawn)	KDM5B inhibitor 25µM
COc1cccc(C(=O)N2CCC(C(=O)N[C@@H]3CCOC[C@H]3OC)CC2)c1	none
Cc1cc(C)cc(OC(=O)c2cnc(C)cn2)c1	none
Cc1ccccc1CN(C)C(=O)CCc1nc2ccccc2s1	none
COc1ccccc1-c1cnc(Nc2ccc3c(c2)OCCO3)c2c1CCO2	KDM5B inhibitor 35µM
COc1ccccc1N1CCCc2ncc(C(=O)N3CC[S+](=O)([O-])CC3)cc21	none
Cc1ccc(CC(=O)N2CCN(c3nnc4ccc(C(F)(F)F)cn34)CC2)cc1	none
O=C(c1cc(-c2ccc(Cl)cc2)on1)N1CCCC1	none
O=C(Cn1c(=O)c2c(ncn2C2CCCC2)n(Cc2ccccc2)c1=O)N1CCOCC1	none
CC(C)c1ccc(C#N)c(N2CC[C@H](N3CCOCC3)[C@H](CCCO)C2)n1	KDM5B inhibitor 28µM
Cn1cc(-c2cnc3[nH]cc(CC(=O)Nc4cccnc4)c3c2)cn1	KDM5B inhibitor 39.8µM
Cc1oc2ccn(Cc3ccccc3F)c(=O)c2c1C(=O)NCc1cc(F)cc(F)c1	none
Cc1nc(CN2Cc3nc(Nc4ccc(C(F)(F)F)cc4)ccc3OCC2=O)cs1	KDM5B inhibitor 35µM
CCCNc1nc2ccccc2nc1C(=O)Nc1ccc(C(=O)OCC)cc1	none
CCOCC(=O)N1CCC2(CC1)NCCc1c2[nH]c2ccc(OC)cc12	KDM5B inhibitor 16µM
COc1cccc(N2CCN(CC(=O)NC(=O)NCC(F)(F)F)CC2)c1	none
COc1cc(OC)cc(C(=O)Nc2ccc(N3CCCC3)nc2)c1	none
Clc1cnccc1CN1CC(CNc2ccccc2)C2(C1)CN(c1ccccc1)C2 (stereo not drawn)	none
O=[S+]1([O-])NC2(CCN(Cc3ccsc3)CC2)COc2ccccc21	none
CN(C)C(=O)C1CCc2nnc(-c3ccc(Cl)nc3)n21 (stereo not drawn)	none
O=C(NCc1ccccn1)C1c2ccccc2C(=O)N(Cc2ccccc2)C12CCCCC2 (stereo not drawn)	none
Clc1ccc(CN2CCC3(CC2)CC(Cc2ccccc2)=NO3)cc1	none
COc1cccc(-c2ncc(CNC(=O)C3NCCc4[nH]cnc43)s2)c1 (stereo not drawn)	KDM5B inhibitor 20µM
Cc1nn2c(c1-c1ccccc1Oc1ccccc1)N(C(=O)c1ccc(F)cc1)CCC2	none
CC(=O)N1CCC2(C1)N=C(c1ccncc1)C(=O)N2 (stereo not drawn)	none
CC(=O)c1ccc(C(=O)Nc2nc3ccc(S(=O)(=O)N(C)C)cc3s2)cc1	none
CCN(CC)CC(C)OC(=O)c1cccc(F)c1 (stereo not drawn)	none
Cn1ccc2c(C(=O)NCc3cccnc3)nc(-c3ccc([S+](C)(=O)[O-])cc3)cc21	none
CCOC(=O)CCNC(=O)c1cc(F)ccc1Br	none
CC(=O)N1CCC(N2CCC[C@H]2c2nc(-c3ccnc(N4CCC(C(N)=O)CC4)c3)no2)CC1	KDM5B inhibitor 22.4µM
COc1ccc2[nH]c3c(c2c1)CCNC31CCN(C(=O)c2ccco2)CC1	none
O=C(c1nc(-c2cc(Cl)cc(Cl)c2)c2ccccn12)N1CCCC1	KDM5B inhibitor 28.2µM
CCS(=O)(=O)N1CCc2cc(C(=O)Nc3c(C)cc(C)cc3C)ccc21	none
O=C(c1n[nH]c2c1CCCC2)N1CCc2c(nc3cc(-c4ccccc4)[nH]n3c2=O)C1	KDM5B inhibitor 15.8µM
O=C(c1ccc(N2CCC(O)CC2)nc1)N1CCC(Oc2cccnc2)CC1	none
Fc1ccc(-c2ccc3ncc(Nc4ccnc(N5CCOCC5)c4)n3n2)cc1	none
COC(=O)N1CCC2(C1)N=C(c1ccccn1)C(=O)N2 (stereo not drawn)	KDM5B inhibitor 35.5µM
O=Cc1ccc(-c2ccc(Br)cc2Br)o1	none
O=C(Nc1ccc(F)cc1)C(=O)c1c[nH]c2ccccc12	none
COc1ccccc1N1CCCc2ncc(C(=O)N3CCC[C@@H]3c3ccc(F)cc3)cc21	none
O=C(c1nc(-c2ccccc2)c2ccccn12)N1CCOCC1	KDM5B inhibitor 40µM
O=C(c1nc(-c2cc(Cl)cc(Cl)c2)c2ccccn12)N1CCOCC1	KDM5B inhibitor 28.2µM
Cc1cccn2cc(CSc3ncnc4ccccc34)nc12	none
CC(C)NC(=O)/C(C#N)=C/c1ccc(C(=O)O)cc1	none
O=C(NCCN1CCCCC1)c1nc(-c2ccc3cc[nH]c3c2)no1	none
O=C(c1cccc(F)c1)N(Cc1cccc2[nH]ccc12)C1CC1	none
C[S+](=O)([O-])N1Cc2ccccc2CC2(CCN(CC3CCNCC3)CC2)C1	none
Cc1ccc(CN2CC(C(=O)Nc3ccc(C)cn3)CC2=O)cc1 (stereo not drawn)	none
O=[S+]1([O-])NC2(CCN(Cc3ccccn3)CC2)COc2ccccc21	none
CCCN1C(=O)c2cc(C(=O)NCc3ccc4c(c3)OCO4)nn2CC1(C)C(=O)NC1CCCC1 (stereo not drawn)	none
CCC(C)(C)C1CCC(NC(=O)Cn2nc(C)c3ccccc3c2=O)CC1 (stereo not drawn)	none
CN(C)Cc1cccc(-c2cc3c(ccn3Cc3cccnc3)c(C3=CCOCC3)n2)c1	KDM5B inhibitor 39.8µM
O=C(C1=C(c2ccccc2)S(=O)(=O)CCO1)N(Cc1cccc(F)c1)c1ccccn1	none
CCN(CC)S(=O)(=O)c1ccc(OC)c(NC(=O)c2nn(C(C)C)c(=O)c3ccccc23)c1	none
COc1ccc2cc(CNC(=O)CNC(=O)c3ccc(C(F)(F)F)cc3)ccc2c1	none
Cc1noc(-c2ccn3c(CNC(=O)c4cccc5[nH]ccc45)nnc3c2)n1	KDM5B inhibitor 25µM
CC(Sc1n[nH]c(-c2cccs2)n1)C(=O)Nc1c(F)cccc1F (stereo not drawn)	none
O=C(COc1ccccc1F)Nc1nc(-c2ccc(S(=O)(=O)N3CCOCC3)cc2)cs1	none
CCCN(C(=O)Cn1nc(Cc2cccnc2)c2ccccc2c1=O)c1cccc(Cl)c1	none
CC(=O)N1CCC2(CC1)CC(=O)c1ccc(OCC(=O)NC3Cc4ccccc4C3)cc1O2	none
CCN(CCNC(=O)c1cc2c(s1)CN(C1CC1)C2)c1cccc(C)c1	none
CCN1CC(CN(C)Cc2nc(C3CC3)no2)Oc2ccccc21 (stereo not drawn)	none
COc1cccc(CNS(=O)(=O)c2ccc(-c3ccc(=O)[nH]n3)o2)c1	none
O=C(O)CCC(=O)N1CCN(CCc2ccccc2)CC1	none
CC(C)C(=O)N1Cc2ccccc2CC2(CCN(CC3CCNC3)C2)C1 (stereo not drawn)	none
O=C(NCc1cccnc1)c1cc(-c2cnccc2Cl)c2cccn2n1	none
COCCOC1CCOC2(CCN(C(=O)COc3ccc(F)cc3)CC2)C1 (stereo not drawn)	none
CC(C)n1cc(CN2CCC3(CC2)CC(C(=O)N2CCOCC2)N(C)C3)c2ccccc21 (stereo not drawn)	none
O=C(c1ccccc1)N1CC2(CCCCN2CC2CC2)Cc2ccccc21 (stereo not drawn)	none
COc1ccc(-c2nnc(SCC(=O)N3CCCCC3)o2)cc1	none
COc1ccc(CN(C)Cc2cc(=O)oc3c(C)c(C)ccc23)cc1	none
COCCNC(=O)c1cc(C)nc2onc(C3CCNC3)c12 (stereo not drawn)	none
CN(Cc1ccco1)C(=O)c1ccc(-n2cnnn2)cc1	none
O=C(CC1C(=O)N(C2CCCCC2)c2nc3ccccc3n21)Nc1ccc(F)c(F)c1 (stereo not drawn)	none
COc1ccc(NC(=O)CSc2nc(N3CCOCC3)c3c(c2C#N)CCCC3)c(OC)c1	none
COc1ccc(CCNC(=O)c2noc(-c3ccccc3F)n2)cc1OC	none
COc1cc(CN2CCCC23Cc2ccccc2CNC3=O)ccc1F (stereo not drawn)	none
Cn1nccc1C(=O)N1CCNc2cnc(Nc3ccccc3)nc2C1	none
